From PubChem BioAssay (NCATS)
Values joined by “and” are separate entries in the source; they are usually repeats but may differ in a detail not shown here. Equal values may be shown once. Records with an inconclusive call do not appear. A call without a number means that no potency is given here. Active and inactive are the calls of the source. Unless noted, calls follow the shape of the dose curve; as a rule, active = well fitted curve in the direction sought with a large enough effect; inconclusive = small, poorly fitted or top-dose-only effect, or another doubt; inactive = no such curve, though single readings can be large; an effect the other way counts as inactive or inconclusive.

Tests used:
[1] = Primary qHTS for small molecule stabilizers of the endoplasmic reticulum resident proteome: Secreted ER Calcium Modulated Protein (SERCaMP) assay (AID 1508630)
In short: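 GLuc-SERCaMP-expressing SH-SY5Y cells, pretreated 16 h with compound, are challenged with thapsigargin to empty ER calcium stores; after 4 h, coelenterazine is added directly to the medium and luminescence is imaged.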

[2] = A High-Content qHTS Against Drug Library for the Identification of Small Molecules that Inhibit DYT1 Early Onset Primary Dystonia-Associated Cell Pathology (AID 1645839; calls by dose curve)
In short: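 In this high-content image screen, delE TorsinA mislocalization in inducible Flp-In 293 cells is scored as %pathology, with cell count serving as the counterscreen. Compound exposure lasts 48 h under tetracycline induction in reduced-serum medium.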

[3] = biological target: Cytochrome P450 2D6 (Homo sapiens) (UniProt P10635); assay: Cytochrome P450 family 2 subfamily D member 6 (CYP2D6) small molecule antagonists: luciferase biochemical (cell-free) qHTS assay (AID 1645840; active = well fitted curve in the direction sought with a large enough effect in the repeat runs; an effect the other way counts as inactive or inconclusive; also: nearly all actives have a fitted effect of over 55% in size; also: potency is read from the fitted curve at half-maximal effect)
In short: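 P450-Glo luminescent screen: recombinant CYP2D6 enzyme–proluciferin substrate mix preincubated with compound 10 min at room temperature, then NADPH regeneration added for 1 h at room temperature. Detection reagent added for 20 min; luciferin light read as relative luminescence units.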

[4] = biological target: Cytochrome P450 2C9 (Homo sapiens) (UniProt P11712); assay: Cytochrome P450 family 2 subfamily C member 9 (CYP2C9) small molecule antagonists: luciferase biochemical (cell-free) qHTS assay (AID 1645842; active = well fitted curve in the direction sought with a large enough effect in the repeat runs; an effect the other way counts as inactive or inconclusive; also: nearly all actives have a fitted effect of over 55% in size; also: potency is read from the fitted curve at half-maximal effect)
In short: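 Luminescence, after 20 min with luciferin detection reagent, reflected CYP2C9 turnover during a 1 h NADPH-driven reaction at 37C. Enzyme-substrate mix contained 0.4% bovine serum albumin and was preincubated with compound 10 min at room temperature.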

[5] = Primary qHTS to identify inhibitors of SARS-CoV-2 cell entry (AID 1645846; calls by dose curve; also: nearly all actives have a fitted effect of over 45% in size; also: potency is read from the fitted curve at half-maximal effect); conditions: activity change, negative = inhibition: at 57.1 µM (top of the series) unless noted
In short: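 Entry measured by luciferase signal 48 h after adding SARS-CoV-2-S pseudotyped MLV particles to HEK293-ACE2 cells preincubated 1 h with compounds. Normalisation: bald particles and spike particles.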

[6] = Primary qHTS for inhibitors of nuclear receptor binding SET domain protein 2 (NSD2) in an isogenic RCH-ACV NSD2 p.E1099K mutant (9B) (AID 1645876); also: nearly all actives have a fitted effect of over 70% in size; also: potency is read from the fitted curve at half-maximal effect
[7] = Primary qHTS for inhibitors of nuclear receptor binding SET domain protein 2 (NSD2) in an RCH-ACV wild type WT cells (2C) (AID 1645877); also: nearly all actives have a fitted effect of over 70% in size; also: potency is read from the fitted curve at half-maximal effect
[8] = biological target: Cytochrome P450 3A4 (Homo sapiens) (UniProt P08684); assay: Cytochrome P450 family 3 subfamily A member 4 (CYP3A4) small molecule antagonists: luciferase qHTS assay (AID 1645841; active = well fitted curve in the direction sought with a large enough effect in the repeat runs; an effect the other way counts as inactive or inconclusive; also: nearly all actives have a fitted effect of over 45% in size)
In short: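 Luminescent CYP3A4 activity readout: compounds plus enzyme-substrate mix 10 min at room temperature, reaction started with NADPH regenerating system for 1 h, stopped with detection reagent, read after 20 min. Ketoconazole served as control.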

Papain (Carica papaya) = Papain (Carica papaya) (UniProt P00784); assay: Primary qHTS assay for inhibitors of the protease papain (AID 1645873);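 also: papain turnover of Z-FR-AMC read as the AMC fluorescence gain over 10 min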
[9] = Cytotoxicity counterscreen for inhibitors of SARS-CoV-2 cell entry (AID 1645845; calls by dose curve; also: nearly all actives have a fitted effect of over 50% in size)
In short: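 48 h compound treatment (after 1 h preincubation), HEK293-ACE2 cells, 37 C/5% CO2; ATP luminescence endpoint; normalized to cell wells and media blanks.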

Cytochrome P450 2D6 (Homo sapiens), sequence (P10635 whole entry, looked up): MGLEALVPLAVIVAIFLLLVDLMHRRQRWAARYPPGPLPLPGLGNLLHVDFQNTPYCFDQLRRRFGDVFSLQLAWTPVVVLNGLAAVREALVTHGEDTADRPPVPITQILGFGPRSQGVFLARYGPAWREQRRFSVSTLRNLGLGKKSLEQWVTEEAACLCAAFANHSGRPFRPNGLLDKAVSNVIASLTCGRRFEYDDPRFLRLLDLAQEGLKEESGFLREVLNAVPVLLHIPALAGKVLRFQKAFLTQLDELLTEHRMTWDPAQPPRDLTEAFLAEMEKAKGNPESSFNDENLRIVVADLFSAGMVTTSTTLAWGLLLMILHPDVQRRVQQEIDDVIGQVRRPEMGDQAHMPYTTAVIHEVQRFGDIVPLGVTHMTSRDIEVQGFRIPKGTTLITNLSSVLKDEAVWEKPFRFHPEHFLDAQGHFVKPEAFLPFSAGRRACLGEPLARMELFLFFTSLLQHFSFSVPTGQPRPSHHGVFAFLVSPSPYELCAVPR
Papain (Carica papaya), sequence (P00784 whole entry, looked up): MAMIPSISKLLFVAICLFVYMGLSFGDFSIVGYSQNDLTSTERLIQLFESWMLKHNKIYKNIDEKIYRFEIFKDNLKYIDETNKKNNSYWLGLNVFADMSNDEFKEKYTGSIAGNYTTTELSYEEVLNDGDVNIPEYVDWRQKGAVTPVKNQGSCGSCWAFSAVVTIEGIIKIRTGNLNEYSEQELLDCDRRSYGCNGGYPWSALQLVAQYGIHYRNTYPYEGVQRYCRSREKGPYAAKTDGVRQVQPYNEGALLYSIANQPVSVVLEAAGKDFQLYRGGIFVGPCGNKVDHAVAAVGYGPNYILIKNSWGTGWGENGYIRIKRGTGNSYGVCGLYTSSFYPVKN
Cytochrome P450 2C9 (Homo sapiens), sequence (P11712 whole entry, looked up): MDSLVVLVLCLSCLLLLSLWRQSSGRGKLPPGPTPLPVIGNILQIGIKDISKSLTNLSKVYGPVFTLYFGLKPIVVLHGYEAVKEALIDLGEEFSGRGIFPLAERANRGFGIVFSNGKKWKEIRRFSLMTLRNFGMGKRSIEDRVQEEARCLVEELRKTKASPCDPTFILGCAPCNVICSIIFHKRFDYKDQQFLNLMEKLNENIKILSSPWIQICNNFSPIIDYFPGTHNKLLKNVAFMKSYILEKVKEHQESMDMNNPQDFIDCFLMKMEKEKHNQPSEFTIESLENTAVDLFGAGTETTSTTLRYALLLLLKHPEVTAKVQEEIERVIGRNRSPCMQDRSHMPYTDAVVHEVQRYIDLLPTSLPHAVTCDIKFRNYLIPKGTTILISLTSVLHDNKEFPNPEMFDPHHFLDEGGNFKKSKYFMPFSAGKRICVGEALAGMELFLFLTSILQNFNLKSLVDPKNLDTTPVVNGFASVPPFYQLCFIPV
Cytochrome P450 3A4 (Homo sapiens), sequence (P08684 whole entry, looked up): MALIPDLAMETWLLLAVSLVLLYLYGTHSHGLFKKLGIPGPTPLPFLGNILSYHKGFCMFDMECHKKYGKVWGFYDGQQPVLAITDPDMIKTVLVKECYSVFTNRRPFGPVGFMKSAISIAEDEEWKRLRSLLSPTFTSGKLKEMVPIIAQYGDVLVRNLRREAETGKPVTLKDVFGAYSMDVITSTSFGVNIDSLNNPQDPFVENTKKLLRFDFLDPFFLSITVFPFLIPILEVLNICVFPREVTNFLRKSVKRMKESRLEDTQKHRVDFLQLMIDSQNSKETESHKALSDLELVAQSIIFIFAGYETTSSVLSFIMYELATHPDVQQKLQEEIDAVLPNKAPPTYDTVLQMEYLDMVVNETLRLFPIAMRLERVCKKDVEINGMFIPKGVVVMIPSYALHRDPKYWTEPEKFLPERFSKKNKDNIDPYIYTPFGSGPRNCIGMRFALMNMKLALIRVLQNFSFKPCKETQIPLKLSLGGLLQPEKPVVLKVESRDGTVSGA

Compound: COc1ccc(C(=O)c2c(C)n(CCN3CCOCC3)c3ccccc23)cc1
- outcome [1]: inactive
- Potency [2]: inactive
- Potency [3]: 12.3 µM (active)
- Potency [4]: 5.49 µM (active)
- Potency [5]: 31.6 µM (active)
- Potency [6]: 23.5 µM (active)
- Potency [7]: 18.8 µM (active)

Compound: O=C(O)C(=O)c1cn(Cc2ccccc2)c2ccc(-c3ccc(OC(F)(F)F)cc3)cc12
- outcome [1]: inactive
- Potency [4]: 16.9 µM (active)
- activity change, negative = inhibition [5]: -24.2%

Compound: COc1ccccc1N1CCNCC1
- Potency [2]: inactive
- Potency [3]: inactive
- outcome [8]: inactive
- Potency [4]: inactive
- Potency (Papain (Carica papaya)): inactive

Compound: C=C1CC[C@@]2(O)[C@H]3Cc4ccc(O)c5c4[C@@]2(CCN3CC2CC2)[C@H]1O5
- Potency [2]: inactive
- Potency [3]: 2.75 µM (active)
- Potency [4]: inactive
- Potency [9]: inactive
- Potency [5]: inactive
- Potency [6]: inactive
- Potency [7]: inactive

Compound: Nc1ccncc1
- outcome [1]: inactive
- activity change, negative = inhibition [5]: -28.2% [at 114 µM]
- Potency (Papain (Carica papaya)): inactive
- Potency [6]: inactive
- Potency [7]: inactive

Compound: CC(C)(N)Cc1ccc(Cl)cc1
- Potency [2]: inactive
- Potency [3]: 6.17 µM (active)
- Potency [4]: inactive
- Potency [6]: inactive
- Potency [7]: inactive

Compound: OCCOc1ccccc1
- Potency [3]: inactive
- Potency [4]: inactive
- Potency [9]: inactive
- Potency [6]: inactive
- Potency [7]: inactive

Compound: C[C@]12CCC(=O)C(O)=C1CC[C@@H]1[C@@H]2CC[C@]2(C)C(=O)CC[C@@H]12
- Potency [2]: inactive
- Potency [3]: inactive
- Potency [4]: inactive
- Potency [9]: inactive
- Potency [5]: inactive
- Potency [6]: inactive
- Potency [7]: inactive

Compound: CN(C)[C@@H]1C(=O)C(C(N)=O)=C(O)[C@@]2(O)C(=O)C3=C(O)c4c(O)cccc4[C@@](C)(O)[C@H]3C[C@@H]12
- Potency [2]: inactive
- Potency [3]: 15.5 µM (active)
- Potency [9]: inactive
- Potency [5]: inactive
- Potency [6]: inactive
- Potency [7]: inactive

Compound: Oc1ccc(Cl)cc1Cc1ccccc1
- Potency [3]: 29.4 µM (active)
- Potency [4]: 9.31 µM (active) and 12.3 µM (active)
- Potency [9]: inactive
- activity change, negative = inhibition [5]: -21.8%
- Potency [6]: 24.6 µM (active)
- Potency [7]: 34.7 µM (active)

Compound: CN1C(=S)CN=C(c2ccccc2)c2cc(Cl)ccc21
- Potency [2]: inactive
- Potency [4]: 12.3 µM (active)

Compound: CC[N+]1(C)CCCC(OC(=O)C(O)(c2ccccc2)c2ccccc2)C1 (stereo unspecified)
- Potency [2]: inactive
- Potency [3]: 2.75 µM (active)
- Potency [4]: inactive
- Potency [6]: inactive
- Potency [7]: inactive

Compound: CCCC(C)(COC(N)=O)COC(=O)NC(C)C (stereo unspecified)
- Potency [2]: inactive
- Potency [3]: inactive
- Potency [4]: inactive
- Potency [6]: inactive
- Potency [7]: inactive

Compound: COC[C@H]1OC(=O)c2coc3c2[C@@]1(C)C1=C(C3=O)C2CCC(=O)[C@@]2(C)C[C@H]1OC(C)=O (stereo partly specified)
- outcome [1]: inactive
- Potency [9]: inactive
- activity change, negative = inhibition [5]: 3.38%
- Potency (Papain (Carica papaya)): inactive
- Potency [6]: 1.84 µM (active) and 7.42 µM (active)
- Potency [7]: 2.59 µM (active) and 18.3 µM (active) and 7.42 µM (active)

Compound: C#CCN(C)[C@H](C)Cc1ccccc1
- Potency [3]: 13.8 µM (active)
- Potency [4]: inactive
- Potency [9]: inactive
- Potency [5]: inactive
- activity change, negative = inhibition [5]: -14%
- Potency [6]: inactive
- Potency [7]: inactive
